A number with no mark means an inactive call. For some assays here: Entries with a potency or affinity are not part of this list. Activity calls are given as the source filed them. Unless noted, the rule behind the calls is not given here.
What was measured:
[1] = antimalarial activity against Dd2 strain (AID 2302;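 active = growth inhibition above 50% at the single 2 µM test dose, taken to imply half-maximal potency below 2 µM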;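 note: 0% = DMSO untreated growth and 100% = chloroquine plus artemisinin killed control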); details: P. falciparum Dd2 in RBCs, LDH growth readout, 72 h; at 2 µM; hits give high values
[2] = human hepatoma cell viability loss – ATP luminescence, cytotoxicity control for P. falciparum antimalarial project, primary screen (AID 2303;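 active = inhibition above 50%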;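 note: 0% = DMSO wells and 100% = digitonin-killed cells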); details: HepG2 viability, 24-48 h, at 10 µM, hits give high values
[3] = target: L-lactate dehydrogenase (Plasmodium falciparum (isolate CDC / Honduras)) (UniProt Q27743); assay: PfLDH activity inhibition – cell lysate, 3D7 strain, counter-screen for P. falciparum growth inhibition project (AID 2304);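 note: 0% = vehicle and 100% = reference inhibitor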; details: P. falciparum 3D7 crude extract, LDH APAD/NBT absorbance; at 2 µM; hits give high values
[4] = inhibition of 3D7 malaria parasite growth – strain 3D7 (AID 2306);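 note: 0% = DMSO wells and 100% = chloroquine plus artemisinin control wells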; details: P. falciparum 3D7 erythrocytic growth, LDH absorbance, 72 h; at 2 µM; hits give high values
[5] = target: Calcium-dependent protein kinase 1 (Plasmodium falciparum (isolate 3D7)) (UniProt P62344); assay: PfCDPK1 kinase inhibitors, biochemical, TCAMS library (AID 1159585; cut-off not given, nearly all actives have IC50 up to about 0.98 µM;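 note: inhibitors leave more ATP so luminescence rises with inhibition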); details: recombinant PfCDPK1, Kinase-Glo ATP depletion luminescence
[6] = target: Plasmodium falciparum protein kinase 6 (PK6, PF3D7_1337100) (UniProt Q8IDW1); assay: PfPK6 kinase inhibitors, biochemical, TCAMS library (AID 1159586); details: recombinant PfPK6, Kinase-Glo ATP depletion luminescence
[7] = target: Protein kinase 7 (PK7), Plasmodium falciparum 3D7 (PF3D7_0213400) (UniProt Q7YTF7); assay: inhibition of Plasmodium PK7 catalytic activity – biochemical, TCAMS antimalarial set, Kinase-Glo luminescence (AID 1159587); details: recombinant PfPK7, Kinase-Glo ATP depletion luminescence
[8] = target: Calcium-dependent protein kinase 4 (Plasmodium falciparum (isolate 3D7)) (UniProt Q8IBS5); assay: PfCDPK4 kinase inhibitors, biochemical, TCAMS library (AID 1159588; cut-off not given, nearly all actives have IC50 up to about 0.91 µM); details: recombinant PfCDPK4, Kinase-Glo ATP depletion luminescence
Sequence of Calcium-dependent protein kinase 4 (Plasmodium falciparum (isolate 3D7)) (Q8IBS5 whole entry, looked up): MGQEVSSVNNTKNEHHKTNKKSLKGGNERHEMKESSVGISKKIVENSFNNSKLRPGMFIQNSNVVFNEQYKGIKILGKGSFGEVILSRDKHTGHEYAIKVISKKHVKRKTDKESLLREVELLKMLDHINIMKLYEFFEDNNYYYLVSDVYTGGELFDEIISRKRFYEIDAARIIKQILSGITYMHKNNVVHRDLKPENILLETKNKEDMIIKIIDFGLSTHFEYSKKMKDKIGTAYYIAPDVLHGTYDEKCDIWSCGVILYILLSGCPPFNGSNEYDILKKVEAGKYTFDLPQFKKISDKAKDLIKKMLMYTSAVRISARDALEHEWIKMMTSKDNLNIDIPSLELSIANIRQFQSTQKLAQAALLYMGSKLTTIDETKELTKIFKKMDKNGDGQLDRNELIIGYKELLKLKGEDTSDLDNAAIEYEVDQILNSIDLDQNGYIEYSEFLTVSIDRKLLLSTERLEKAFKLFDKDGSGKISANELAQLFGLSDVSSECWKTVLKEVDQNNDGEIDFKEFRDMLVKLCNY

Sequence of L-lactate dehydrogenase (Plasmodium falciparum (isolate CDC / Honduras)) (Q27743 whole entry, looked up): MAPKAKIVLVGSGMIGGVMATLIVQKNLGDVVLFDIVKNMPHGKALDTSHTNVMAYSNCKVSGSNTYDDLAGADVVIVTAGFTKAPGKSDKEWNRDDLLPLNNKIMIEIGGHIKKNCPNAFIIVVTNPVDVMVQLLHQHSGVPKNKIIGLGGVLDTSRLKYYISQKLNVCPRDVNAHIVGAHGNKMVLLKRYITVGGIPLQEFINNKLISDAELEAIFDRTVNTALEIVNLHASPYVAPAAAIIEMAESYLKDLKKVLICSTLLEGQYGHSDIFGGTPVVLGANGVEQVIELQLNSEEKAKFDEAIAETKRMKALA
Sequence of Calcium-dependent protein kinase 1 (Plasmodium falciparum (isolate 3D7)) (P62344 whole entry, looked up): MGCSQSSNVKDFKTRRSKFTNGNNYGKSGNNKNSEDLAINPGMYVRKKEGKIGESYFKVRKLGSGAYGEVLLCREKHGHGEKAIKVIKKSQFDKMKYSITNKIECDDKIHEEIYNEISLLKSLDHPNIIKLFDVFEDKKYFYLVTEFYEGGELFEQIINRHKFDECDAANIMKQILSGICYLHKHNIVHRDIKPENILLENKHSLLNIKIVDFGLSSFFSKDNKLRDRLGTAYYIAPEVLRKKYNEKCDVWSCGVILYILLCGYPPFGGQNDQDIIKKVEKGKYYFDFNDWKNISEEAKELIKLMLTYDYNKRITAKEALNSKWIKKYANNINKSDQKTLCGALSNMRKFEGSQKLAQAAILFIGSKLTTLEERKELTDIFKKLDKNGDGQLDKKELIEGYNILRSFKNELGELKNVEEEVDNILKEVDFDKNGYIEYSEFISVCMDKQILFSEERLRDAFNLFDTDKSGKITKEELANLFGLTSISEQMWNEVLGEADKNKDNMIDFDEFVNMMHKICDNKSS
Sequence of Protein kinase 7 (PK7), Plasmodium falciparum 3D7 (PF3D7_0213400) (Q7YTF7 1-343): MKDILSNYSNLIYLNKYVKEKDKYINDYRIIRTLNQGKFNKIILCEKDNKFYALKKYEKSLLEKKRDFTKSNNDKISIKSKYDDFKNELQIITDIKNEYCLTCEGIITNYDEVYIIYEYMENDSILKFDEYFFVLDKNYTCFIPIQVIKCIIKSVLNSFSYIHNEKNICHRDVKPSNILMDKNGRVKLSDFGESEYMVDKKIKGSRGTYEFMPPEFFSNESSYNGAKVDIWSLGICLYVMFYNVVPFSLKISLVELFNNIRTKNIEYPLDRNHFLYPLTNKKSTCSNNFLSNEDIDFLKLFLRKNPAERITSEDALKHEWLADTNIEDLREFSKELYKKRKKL
Sequence of Plasmodium falciparum protein kinase 6 (PK6, PF3D7_1337100) (Q8IDW1 1-305): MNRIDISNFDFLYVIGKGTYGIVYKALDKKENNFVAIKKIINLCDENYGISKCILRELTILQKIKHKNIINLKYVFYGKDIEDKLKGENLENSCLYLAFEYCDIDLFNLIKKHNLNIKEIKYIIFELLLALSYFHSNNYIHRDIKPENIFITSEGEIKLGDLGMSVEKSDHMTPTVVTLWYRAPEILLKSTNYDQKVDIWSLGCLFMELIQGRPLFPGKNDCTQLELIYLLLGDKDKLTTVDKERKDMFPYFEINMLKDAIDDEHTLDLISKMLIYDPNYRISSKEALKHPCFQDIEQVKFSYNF

Compound	growth inhibition [1]	inhibition [2]	inhibition [3]	growth inhibition [4]	outcome [5]	outcome [6]	outcome [7]	outcome [8]
COc1cc(NC(=O)/C=C/c2cc(F)cc(F)c2F)cc(OCCN2CCCCC2)c1	80% (active)	10%	0%	102% (active)	inactive	inactive	inactive	inactive
CCC(C)NC(=O)Nc1ccc(-c2cccc(-c3nc4c(C)cccc4[nH]3)c2)cc1 (stereo not given)	83% (active)	55% (active)	6%	102% (active)	inactive	inactive	inactive	inactive
CC(=O)Nc1ccc(OCCCCN(Cc2ccccc2OC(F)(F)F)c2ccc(C(F)(F)F)c(C#N)c2)c(Cl)c1	96% (active)	11%	-2%	89% (active)	inactive	inactive	inactive	inactive
N=C(N)CCN(Cc1ccc(Cl)cc1)c1ccc(Cl)cc1	92% (active)	22%	5%	96% (active)	inactive	inactive	inactive	inactive
Cc1nc(N)nc(N)c1-c1ccc(Cl)cc1	0%	15%	-4%	96% (active)	inactive	inactive	inactive	inactive
CC(=O)N(C)C1CCN(Cc2ccc(-c3cccc(-c4nc5ccc(F)cc5[nH]4)c3)cc2)C1 (stereo not given)	79% (active)	28%	6%	100% (active)	inactive	inactive	inactive	inactive
CN(Cc1cc(C(F)(F)F)cc(C(F)(F)F)c1)C(=O)[C@H]1CNC[C@@H]1c1ccc(F)cc1	4%	1%	-5%	92% (active)	inactive	inactive	inactive	inactive
Cc1cc(N2CCCC2)nc(Nc2ccc(NC(=O)C3CCCC3)cc2)n1	81% (active)	27%	1%	102% (active)	inactive	inactive	inactive	inactive
CC(CN(C)C)C(=O)Nc1ccc(-c2ccc(-c3nc4ccc(C(F)(F)F)cc4[nH]3)cc2)cc1 (stereo not given)	93% (active)	14%	2%	101% (active)	inactive	inactive	inactive	inactive
O=C(/C=C/c1ccc(Cl)c(Cl)c1)NCCCCCN1CCCN(C(=O)Nc2ccc(C(F)(F)F)cc2)CC1	7%	31%	3%	102% (active)	inactive	inactive	inactive	inactive
Nc1cc(C(F)(F)F)ccc1Cl	-1%	8%	-1%	97% (active)	inactive	inactive	inactive	inactive
CCCCN(CCCC)C(=Nc1cccc(Cl)c1Cl)Nc1ccc(C#N)cc1O	69% (active)	4%	-6%	89% (active)	inactive	inactive	inactive	inactive
CCCCCCCN1CC[C@H](CC(=O)Nc2ccnc3ccc(OC)cc23)[C@@H](CC)C1	75% (active)	14%	-4%	101% (active)	inactive	inactive	inactive	inactive
COc1ccc2c(OC)c(CNCCCCCCNCc3ccc4cc(OC)ccc4c3OC)ccc2c1	49%	100% (active)	4%	98% (active)	inactive	inactive	inactive	inactive
CCCc1cc(Cc2cnc(N)nc2N)cc(CCC)c1OCCCCC(=O)OC	-5%	-7%	-5%	94% (active)	inactive	inactive	inactive	inactive
N#Cc1cccc(C(=O)Nc2cccc(-c3ccc(CN4CCC(O)CC4)cc3)c2)c1	2%	15%	1%	86% (active)	inactive	inactive	inactive	inactive
COC(=O)CNC(c1ccccc1)c1cc(Br)ccc1NC(=O)c1ccccc1Br (stereo not given)	77% (active)	10%	-1%	99% (active)	inactive	inactive	inactive	inactive
O=C(/C=C/c1ccc(Cl)c(Cl)c1)NCCCCCN1CCCN(C(=O)Nc2cc(F)cc(F)c2)CC1	1%	4%	0%	94% (active)	inactive	inactive	inactive	inactive
CCCN1CCCN(Cc2cccc(NC(=O)c3ccc(-c4ccccc4)cc3)c2)CC1	15%	34%	1%	92% (active)	inactive	inactive	inactive	inactive
COc1cc2ncnc(Nc3ccc(Br)c(Cl)c3)c2cc1OC	15%	22%	6%	101% (active)	inactive	inactive	inactive	inactive

Compound	growth inhibition [1]	inhibition [2]	inhibition [3]	growth inhibition [4]	outcome [5]	outcome [6]	outcome [7]	outcome [8]
CC(C)CC1c2[nH]c3ccccc3c2CCN1C(=O)CCc1ccccc1 (stereo not given)	82% (active)	-13%	-2%	92% (active)	inactive	inactive	inactive	inactive
COc1ccccc1CCNc1nc(C)cc(N[C@@H](Cc2ccccc2)C(=O)Nc2ccccc2)n1	86% (active)	30%	0%	101% (active)	inactive	inactive	inactive	inactive
N#CCCN1CCN(Cc2cccc(-c3ccc(-c4nc5ccccc5[nH]4)cc3)c2)CC1	20%	18%	-9%	93% (active)	inactive	inactive	inactive	inactive
CC(Oc1ccc(Cl)cc1)C(=O)Nc1cc(C(F)(F)F)ccc1N1CCOCC1 (stereo not given)	97% (active)	14%	-6%	97% (active)	inactive	inactive	inactive	inactive
O=C(/C=C/c1ccc(Cl)c(Cl)c1)NCCCCCCN1CCCN(C(=O)Nc2cccc(C(F)(F)F)c2)CC1	0%	25%	-3%	95% (active)	inactive	inactive	inactive	inactive
COc1ccc(Nc2nccc(-c3cccc(NC(=O)c4cc5cc(F)ccc5[nH]4)c3)n2)cc1	37%	3%	5%	92% (active)	inactive	inactive	inactive	inactive
CCn1ccc2c(N3CCCCS3(=O)=O)cc(C(=O)N[C@@H](Cc3ccccc3)[C@H](O)CNC(C)(C)CCCC(C)C)cc21	98% (active)	23%	-6%	96% (active)	inactive	inactive	inactive	inactive
Cc1cc(C(=O)OCC(=O)Nc2c(C)n(C)n(-c3ccccc3)c2=O)c(C)n1-c1ccc(F)cc1	99% (active)	-4%	-1%	100% (active)	inactive	inactive	inactive	inactive
CCCN(c1ccc(C(F)(F)F)cc1[N+](=O)[O-])S(=O)(=O)C(c1ccccc1)c1ccc(C(F)(F)F)cc1[N+](=O)[O-] (stereo not given)	49%	-11%	1%	94% (active)	inactive	inactive	inactive	inactive
CCc1cc2c(Sc3nc4ccccc4[nH]3)ncnc2s1	98% (active)	6%	2%	97% (active)	inactive	inactive	inactive	inactive
N#Cc1cccc(C(=O)N2CCOC(CCN3CCC(c4ccccc4)CC3)(c3ccc(Cl)c(Cl)c3)C2)c1 (stereo not given)	49%	51% (active)	0%	87% (active)	inactive	inactive	inactive	inactive
CCOC(=O)C(NC(=O)Cc1ccccc1)C(C)C (stereo not given)	98% (active)	39%	4%	96% (active)	inactive	inactive	inactive	inactive
NC1=NC2(CCCCC2)N(OCCCCCCc2ccccc2)C(N)=N1	69% (active)	73% (active)	-2%	100% (active)	inactive	inactive	inactive	inactive
Cc1cccc(C)c1NC1=NC(=S)N(c2cccc(Cl)c2)C12CCC(C(C)(C)C)CC2 (stereo not given)	53% (active)	4%	-14%	87% (active)	inactive	inactive	inactive	inactive
COC(=O)Cn1c(C2CCN(CC3CCC(NC(=O)/C=C/c4ccc(Cl)c(Cl)c4)CC3)CC2)nc2ccccc21 (stereo not given)	17%	12%	4%	95% (active)	inactive	inactive	inactive	inactive
CC(C)CNC(=O)CN1C(=O)C(c2ccccc2)(c2ccccc2)N=C1N	46%	15%	-1%	94% (active)	inactive	inactive	inactive	inactive
COc1ccc(O)c(-c2sc(N=C(N)N)nc2-c2ccccc2)c1	96% (active)	2%	-2%	101% (active)	inactive	inactive	inactive	inactive
CC(C)CCNc1nc(NCc2ccccc2)c2cc(O)ccc2n1	92% (active)	25%	3%	103% (active)	inactive	inactive	inactive	inactive
CC(=O)Nc1ccc(C(=O)Nc2cccc(-c3ccc(-c4nc5ccccc5[nH]4)cc3)c2)cn1	93% (active)	12%	0%	100% (active)	inactive	inactive	inactive	inactive
CCN1CCC(N(Cc2ccc(-c3ccc(C(F)(F)F)cc3)cc2)C(=O)Cn2c(SCc3ccc(F)cc3)nc(=O)c3c2CCC3)CC1	96% (active)	46%	2%	90% (active)	inactive	inactive	inactive	inactive

Source: PubChem BioAssay
